Several values for one entry are separate records, joined by “and”; a condition that tells them apart may be missing. Equal entries are not always repeated. Values without a mark were called inactive. Records with an inconclusive call do not appear. Activity calls are given as the source filed them. Calls come from the whole dose curve; as a rule, active = well fitted curve in the direction sought with a large enough effect in the repeat runs; inconclusive = weak or mixed curves; inactive = no such curve, though single readings can be large; an effect the other way counts as inactive or inconclusive.

Test [1] is described as follows: qHTS RealTime-Glo MT Cell Viability Assay in HepG2 cells - 40 hour (AID 1224870). Note: nearly all actives have a fitted effect of over 50% in size. The method, boiled down:
(§1)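 Real-time viability: cells seeded at 600 per well together with NanoLuc and cell-permeant prosubstrate, compounds added after 5 h incubation. Luminescence tracked at 0, 8, 16, 24, 32 and 40 h of exposure.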
A general note: In qHTS, concentration-response curves come from the screen itself.

The nature of test [2]: qHTS RealTime-Glo MT Cell Viability Assay in HepG2 cells - 8 hour (AID 1224873). Note: nearly all actives have a fitted effect of over 55% in size. Put shortly: as §1
Test [3] in a line: qHTS RealTime-Glo MT Cell Viability Assay in HEK293 cells - 40 hour (AID 1224874). Note: nearly all actives have a fitted effect of over 50% in size. The settings on record: RealTime-Glo luminescence; max response: active compounds read low. Put shortly:
(§2)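 600 cells/well were plated with the nonlytic NanoLuc/prosubstrate reagent, pre-incubated 5 h, then given 23 nL of compound in DMSO. Incubation at 37 C for 40 h, with luminescence from viable-cell-reduced substrate read repeatedly from 0 h.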

Test [4] in a line: A CellTox Green Cytotoxicity Assay to monitor cytotoxicity in HEK293 cells - 24 hour (AID 1224875). Note: series mostly up to about 77 µM; nearly all actives have a fitted effect of over 45% in size. Put shortly: (§3)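 HEK293 cells, 600/well, were preincubated 5 hours and then exposed to compounds at 37 C for up to 40 hours. A cell-impermeant cyanine dye staining dead-cell DNA was read by fluorescence at 0, 8, 16, 24, 32 and 40 h time points.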
Test [5] can be described thus: qHTS RealTime-Glo MT Cell Viability Assay in HepG2 cells - 32 hour (AID 1224877). Note: nearly all actives have a fitted effect of over 55% in size. Put shortly: (§4)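 Cell number in HepG2 cultures estimated from NanoLuc luminescence generated by metabolic reduction of a prosubstrate by living cells. The homogeneous, nonlytic format allowed repeated reads at 0, 8, 16, 24, 32 and 40 h of compound exposure.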
Test [6] can be described thus: A CellTox Green Cytotoxicity Assay to monitor cytotoxicity in HepG2 cells - 24 hour (AID 1224878). Note: nearly all actives have a fitted effect of over 45% in size. Put shortly: (§5)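 HepG2 cells, 600/well, preincubated 5 h with CellTox Green dye, then exposed to Tox21 compounds in DMSO at 37 C for up to 40 h. Dead-cell DNA fluorescence read at the indicated time point.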
Test [7] is described as follows: A CellTox Green Cytotoxicity Assay to monitor cytotoxicity in HepG2 cells - 40 hour (AID 1224879). Note: nearly all actives have a fitted effect of over 40% in size. The method, boiled down:
as §5

The nature of test [8]: qHTS RealTime-Glo MT Cell Viability Assay in HEK293 cells - 0 hour (AID 1224880). Note: top concentration of the series differs between compounds; nearly all actives have a fitted effect of over 45% in size. The method, boiled down:
as §2

The nature of test [9]: A CellTox Green Cytotoxicity Assay to monitor cytotoxicity in HEK293 cells - 32 hour (AID 1224881). Note: nearly all actives have a fitted effect of over 40% in size. Put shortly:
as §3

Test [10] can be described thus: A CellTox Green Cytotoxicity Assay to monitor cytotoxicity in HepG2 cells - 0 hour (AID 1224882). Note: nearly all actives have a fitted effect of over 35% in size. Put shortly: as §5
Test [11] is described as follows: A CellTox Green Cytotoxicity Assay to monitor cytotoxicity in HepG2 cells - 32 hour (AID 1224883). Note: nearly all actives have a fitted effect of over 50% in size. The method, boiled down:
as §5

The nature of test [12]: A CellTox Green Cytotoxicity Assay to monitor cytotoxicity in HEK293 cells - 8 hour (AID 1224884). Note: nearly all actives have a fitted effect of over 35% in size. Put shortly: as §3
Test [13] in a line: qHTS RealTime-Glo MT Cell Viability Assay in HepG2 cells - 16 hour (AID 1224885). Note: nearly all actives have a fitted effect of over 50% in size. The method, boiled down:
as §4

Test [14] is described as follows: qHTS RealTime-Glo MT Cell Viability Assay in HEK293 cells - 24 hour (AID 1224886). The method, boiled down: (§6)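 Homogeneous bioluminescent viability format in HEK293 cells (600 cells/well). Following 5 h at 37 C/5% CO2, 23 nL compound was pintooled; the signal was measured repeatedly during 40 h incubation.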
A short description of test [15]: qHTS RealTime-Glo MT Cell Viability Assay in HEK293 cells - 8 hour (AID 1224887). Note: nearly all actives have a fitted effect of over 50% in size. Note: potency is the fitted concentration of half-maximal effect. Put shortly:
as §2

A short description of test [16]: A CellTox Green Cytotoxicity Assay to monitor cytotoxicity in HEK293 cells - 16 hour (AID 1224888). Note: nearly all actives have a fitted effect of over 35% in size. The method, boiled down:
as §3

The nature of test [17]: qHTS RealTime-Glo MT Cell Viability Assay in HepG2 cells - 0 hour (AID 1224889). Note: nearly all actives have a fitted effect of over 50% in size. Put shortly: as §4
The nature of test [18]: qHTS RealTime-Glo MT Cell Viability Assay in HEK293 cells - 16 hour (AID 1224872). Put shortly: as §6
Test [19] in a line: A CellTox Green Cytotoxicity Assay to monitor cytotoxicity in HepG2 cells - 16 hour (AID 1224876). Note: nearly all actives have a fitted effect of over 45% in size. The method, boiled down:
as §5
% is set by controls: 0 for no effect and ±100 for the full control effect.

On to `O=S(=O)(Oc1ccc(Cl)cc1)c1ccc(Cl)cc1`, for which the Potency result in [1], in test [2], in test [4], in [5], in [6] and in test [7] was “inactive” each time. The Potency entry in [8], in [9], in test [10], in [11], in [12] and in [13] was “inactive” in each case. The Potency result in [14], in [15], in test [16] and in [17] was “inactive” in each case. The max response in [3] was -23.5% and -4.71%.

For `NNC(N)=S`, the Potency entry in test [1], in test [2], in [4], in test [5], in test [6] and in [7] was “inactive” each time. In addition, the Potency result in [8], in test [9], in test [10], in [11], in test [12] and in [13] was “inactive” each time. The Potency entry in test [14], in [15], in test [16] and in [17] was “inactive” throughout.

Regarding `N#CCCCl`, the Potency entry in [1], in [18], in test [2], in test [4], in [19] and in test [5] was “inactive” throughout. Moreover, the Potency entry in test [6], in test [7], in test [8], in [9], in [11] and in test [12] was “inactive” throughout. The Potency entry in [13], in test [14], in test [16] and in test [17] was “inactive” each time. The max response in [3] is 2.74% and -10.7%.

On to `C=CCc1ccc2c(c1)OCO2`, for which the Potency entry in test [1], in test [18], in test [2], in [4], in test [19] and in [5] was “inactive” throughout. For the same compound, the Potency result in test [6], in test [7], in test [8], in test [9], in test [11] and in [12] was “inactive” throughout. In addition, the Potency entry in test [13], in test [14], in test [15], in [16] and in [17] was “inactive” in each case. Besides, the max response in [3] is 13.1% and 2.61%.

`Cc1cc(C)cc(C)c1`: the Potency result in test [1], in [18], in test [2], in [4], in test [19] and in test [5] was “inactive” in each case. Also, the Potency result in test [6], in [7], in test [8], in [9], in test [10] and in test [11] was “inactive” throughout. Further, the Potency result in [12], in [13], in [14], in test [16] and in test [17] was “inactive” each time. In addition, the max response in [3] is 1.65% and -3.48%.

On to `CC(C)NC(C)C`, for which the Potency entry in [1], in test [18], in test [2], in test [4], in test [19] and in test [5] was “inactive” each time. Further, the Potency result in test [6], in test [7], in test [8], in test [9], in test [10] and in test [11] was “inactive” throughout. The Potency entry in test [12], in test [13], in test [14], in test [16] and in test [17] was “inactive” each time.

Regarding `CCCCN(CC)c1c([N+](=O)[O-])cc(C(F)(F)F)cc1[N+](=O)[O-]`, the Potency entry in test [1], in [2], in test [4], in [19], in test [5] and in test [6] was “inactive” throughout. Also, the Potency entry in test [7], in test [8], in test [9], in test [10], in test [11] and in test [12] was “inactive” in each case. Also, the Potency result in [13], in [14], in test [16] and in test [17] was “inactive” each time. The max response in test [3] is -1.03% and 20.2%. Further, the Potency in test [15] is 17.7 µM (active).

Take `CNC(=O)Oc1cccc2c1OC(C)(C)O2`: the Potency entry in [1], in test [2], in test [4], in [19], in test [5] and in test [6] was “inactive” in each case. Moreover, the Potency result in test [7], in test [8], in [9], in [10], in test [11] and in test [12] was “inactive” in each case. Besides, the Potency result in test [13], in test [14], in [16] and in [17] was “inactive” throughout.

The values above are taken from PubChem BioAssay (Tox21).
